Measurements reported in the supplement of paper PMC12819154, “High-throughput peptide-centric local stability assay extends protein–ligand identification to membrane proteins, tissues and bacteria” (Nature Structural & Molecular Biology, 2025).

Biological target: T1, UniProt P0AES0
T1 sequence (whole entry): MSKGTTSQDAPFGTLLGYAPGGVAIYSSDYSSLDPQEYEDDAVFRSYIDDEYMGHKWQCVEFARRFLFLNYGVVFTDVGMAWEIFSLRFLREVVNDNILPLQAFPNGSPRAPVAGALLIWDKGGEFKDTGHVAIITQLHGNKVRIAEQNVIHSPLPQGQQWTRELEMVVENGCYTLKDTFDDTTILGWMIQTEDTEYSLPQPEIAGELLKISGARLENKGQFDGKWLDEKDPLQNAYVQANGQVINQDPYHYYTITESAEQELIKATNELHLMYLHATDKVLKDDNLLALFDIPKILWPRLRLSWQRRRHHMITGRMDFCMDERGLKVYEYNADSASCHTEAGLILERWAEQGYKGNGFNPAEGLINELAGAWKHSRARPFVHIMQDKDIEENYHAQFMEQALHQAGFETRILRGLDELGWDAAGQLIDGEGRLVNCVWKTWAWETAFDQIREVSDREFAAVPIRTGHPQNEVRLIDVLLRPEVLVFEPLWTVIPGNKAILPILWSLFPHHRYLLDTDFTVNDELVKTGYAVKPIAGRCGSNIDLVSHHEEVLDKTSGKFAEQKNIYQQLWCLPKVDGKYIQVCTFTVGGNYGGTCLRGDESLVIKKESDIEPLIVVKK
Assay: log2 fold change of tryptic peptide abundance, ligand vs vehicle (limited proteolysis) (log2 ratio); higher = more trypsin-susceptible (destabilized)
Details: peptide sequence: TGYAVKPIAGR; peptide start residue: 528; ligand concentration: 5 mM; sample: E. coli desalted lysate; replicate design: treated before aliquoting
Method: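 HT-PELSA: desalted E. coli K-12 BW25113 lysate (with 12 mM MgCl2) incubated with 5 mM ATP (pH 7) or water for 30 min at 25 C, then a 4 min trypsin pulse at 22 C. Peptides were quantified by DIA-MS (4 replicates). Value is the peptide log2 fold change (treated/control); negative = stabilized. Scale: negative = ligand-stabilized region.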
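Also: lysate desalted by size exclusion to strip endogenous ATP, peptide intensities built from DIA-NN precursor signals, and peptides missing any value discarded before comparison.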

| SMILES | log2 fold change |
| --- | --- |
| Nc1ncnc2c1ncn2[C@@H]1O[C@H](COP(=O)(O)OP(=O)(O)OP(=O)(O)O)[C@@H](O)[C@H]1O [adenosine 5'-triphosphate] | -1.49 |
